The target of the experiment is Neuropeptide Y receptor type 2 (Homo sapiens) (UniProt P49146). The experiment can be described thus: human Y2 receptor agonism – cell-based, fluorescence, counter-screen for NPY-Y1 potentiator project (AID 1698).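 Further: 0% = DMSO with isoproterenol and 100% = 40 nM NPY maximal response; agonism lowers cAMP so well fluorescence drops in active wells.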 The conditions noted are these: HEK293 Y2-CNGC, membrane potential fluorescence, agonist mode; at 3.6 µM; stronger effect = higher value.
Neuropeptide Y receptor type 2 (Homo sapiens), sequence (P49146 whole entry, looked up): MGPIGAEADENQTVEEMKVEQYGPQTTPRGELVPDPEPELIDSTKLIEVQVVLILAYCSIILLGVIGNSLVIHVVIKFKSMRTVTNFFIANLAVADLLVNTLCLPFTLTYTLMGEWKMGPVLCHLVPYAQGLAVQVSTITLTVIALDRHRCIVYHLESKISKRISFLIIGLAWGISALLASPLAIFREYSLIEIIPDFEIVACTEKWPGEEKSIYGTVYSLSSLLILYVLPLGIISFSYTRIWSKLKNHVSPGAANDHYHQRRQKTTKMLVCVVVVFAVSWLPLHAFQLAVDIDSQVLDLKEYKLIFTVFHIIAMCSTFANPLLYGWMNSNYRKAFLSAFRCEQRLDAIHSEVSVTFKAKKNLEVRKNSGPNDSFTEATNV

The other results are listed elsewhere or left out. Activity calls are given as the source filed them.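 How the source made its calls: active means activation above the solvent-only control wells' mean plus 3 SD (cut at about 11% in these data); inactive means the rest.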

Consider `Cc1nn(Cc2ccccc2Cl)c(Cl)c1C(=O)OC(C(=O)NC(N)=O)C(C)C` (configuration not stated), for which the activation is 31.5% (active).

For the molecule `CSC1=NP(=S)(SC)N(C)c2nc3n(c21)CCC3` (configuration not stated), the activation is 5.24% (inactive).

(Values after PubChem BioAssay AID1698 (The Scripps Research Institute Molecular Screening Center, 2009).)
